We go through 40 molecules from the supplement of paper PMC9950053.

Structures are written as SMILES. Structures can show the parent of a compound that is named as a salt.

This experiment has as its system Danio rerio larvae (5 dpf). In words: excitability (activity period 17 minus period 16, 1-s interval sound) minus DMSO control (percentage points); higher = more acoustic excitability than DMSO larvae. Conditions: 10 µM; exposure time: 3 h pre-incubation + 3 h imaging. The procedure:
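Wild-type 5 dpf zebrafish larvae (n=48 per drug, 96-well plates, 28.5 °C) were exposed to Tocris FDA-approved library compounds at 10 µM (0.1% DMSO) for 3 h before and 3 h during imaging. Images were taken every 6 s during visual (moving coloured lines) and acoustic stimuli, and larvae were tracked with the DeepLabCut-based Z-LaP Tracker. Each behavioural measure is the treated-group mean minus the DMSO vehicle control mean (n=844), in percentage points. This mapping covers compounds with 4-character plate codes.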
In the case of `Cc1cn([C@H]2C=C[C@@H](CO)O2)c(=O)[nH]c1=O` [Stavudine], the excitability turned out to be 1.32.
Take `CCC(C)(C)C(=O)O[C@H]1C[C@@H](C)C=C2C=C[C@H](C)[C@H](CC[C@@H]3C[C@@H](O)CC(=O)O3)[C@H]21` [Simvastatin]: the excitability stood at 10.2.
For the molecule `O=C(O)c1cc(/N=N/c2ccc(S(=O)(=O)Nc3ccccn3)cc2)ccc1O` [Sulfasalazine], the excitability is 0.715.
In the case of `Nc1ccn([C@@H]2O[C@H](CO)[C@@H](O)C2(F)F)c(=O)n1` [Gemcitabine hydrochloride], the excitability stood at 1.87.
As for `COC(=O)C1=C(C)NC(C)=C(C(=O)OC(C)C)C1c1cccc2nonc12` (stereo not given) [Isradipine], the figure is 15.3; as for `C[C@]12CC[C@@H]3c4ccc(O)cc4C[C@@H](CCCCCCCCC[S+]([O-])CCCC(F)(F)C(F)(F)F)[C@H]3[C@@H]1CC[C@@H]2O` (stereo not given in full), 3.06.
As for `CC#C[C@]1(O)CC[C@H]2[C@@H]3CCC4=CC(=O)CCC4=C3[C@@H](c3ccc(N(C)C)cc3)C[C@@]21C` [Mifepristone], the excitability was determined as 5.63.
As to `Nc1nc2[nH]cc(CCc3ccc(C(=O)N[C@@H](CCC(=O)O)C(=O)O)cc3)c2c(=O)[nH]1` [Pemetrexed], the excitability came to 2.33.
Consider `NC(=O)c1ncn([C@@H]2O[C@H](CO)[C@@H](O)[C@H]2O)n1` [Ribavirin], for which the excitability amounted to 3.28.
On to `CCCCCOC(=O)Nc1nc(=O)n([C@@H]2O[C@H](C)[C@@H](O)[C@H]2O)cc1F` [Capecitabine], for which the excitability amounted to 6.07.
Turning to `CN(C)CC/C=C1/c2ccccc2COc2ccc(CC(=O)O)cc21` [Olopatadine hydrochloride], the excitability was determined as 5.43.
As for `CCOc1cc(CC(=O)N[C@@H](CC(C)C)c2ccccc2N2CCCCC2)ccc1C(=O)O` [Repaglinide], the figure is 9.5; as for `CCCc1nc(C(C)(C)O)c(C(=O)O)n1Cc1ccc(-c2ccccc2-c2nnn[nH]2)cc1` [Olmesartan], 0.0977; as for `CN(C)CCC[C@@]1(c2ccc(F)cc2)OCc2cc(C#N)ccc21` [Escitalopram oxalate], 14.5.
Take `N#Cc1ccc(C(c2ccc(C#N)cc2)n2cncn2)cc1` [Letrozole]: the excitability came to 0.318.
With `Cc1ccccc1C(=O)Nc1ccc(C(=O)N2CCCC(O)c3cc(Cl)ccc32)c(C)c1` (stereo not given) [Tolvaptan], the excitability is 8.2.
Take `Clc1ccc(COC(Cn2ccnc2)c2ccc(Cl)cc2Cl)c(Cl)c1` (stereo not given) [Miconazole nitrate]: the excitability is -1.24.
Consider `Cc1ccsc1C(=CCCN1CCC[C@@H](C(=O)O)C1)c1sccc1C` [Tiagabine hydrochloride], for which the excitability was -6.75.
The result for `C=CC(=O)N1CCC[C@@H](n2nc(-c3ccc(Oc4ccccc4)cc3)c3c(N)ncnc32)C1` [Ibrutinib] reads -1.71; that for `CCOC(=O)c1ncn2c1CN(C)C(=O)c1cc(F)ccc1-2` [Flumazenil], 2.65; that for `CNC(=O)c1ccccc1Sc1ccc2c(/C=C/c3ccccn3)n[nH]c2c1` [Axitinib], 1.48.
Take `COCCCOc1cc(C[C@@H](C[C@H](N)[C@@H](O)C[C@H](C(=O)NCC(C)(C)C(N)=O)C(C)C)C(C)C)ccc1OC` [Aliskiren hemifumarate]: the excitability turned out to be 12.7.
`CCOc1ccccc1OCCN[C@H](C)Cc1ccc(OC)c(S(N)(=O)=O)c1` [Tamsulosin hydrochloride]: the excitability came out at 16.7.
As to `COc1ccc(C[C@@H](C)NC[C@H](O)c2ccc(O)c(NC=O)c2)cc1` [Arformoterol tartrate], the excitability was found to be 4.62.
Regarding `CC(=O)O[C@H]1C(=O)[C@@]2(C)[C@H]([C@H](OC(=O)c3ccccc3)[C@]3(O)C[C@H](OC(=O)[C@H](O)[C@@H](NC(=O)c4ccccc4)c4ccccc4)C(C)=C1C3(C)C)[C@]1(OC(C)=O)CO[C@@H]1C[C@@H]2O` [Taxol], the excitability came to 2.27.
Regarding `Cc1nc(Nc2ncc(C(=O)Nc3c(C)cccc3Cl)s2)cc(N2CCN(CCO)CC2)n1` [Dasatinib], the excitability was 17.4.
As for `NS(=O)(=O)c1cc(C(=O)O)c(NCc2ccco2)cc1Cl` [Furosemide], the excitability is -1.6.
As to `C#C[C@]1(O)CC[C@H]2[C@@H]3CCC4=CC(=O)CC[C@@H]4[C@H]3CC[C@@]21CC` [Levonorgestrel], the excitability worked out at 3.64.
On to `OCCN(CCO)c1nc(N2CCCCC2)c2nc(N(CCO)CCO)nc(N3CCCCC3)c2n1` [Dipyridamole], for which the excitability was -2.85.
The result for `COC(c1ccccc1)(c1ccccc1)[C@H](Oc1nc(C)cc(C)n1)C(=O)O` [Ambrisentan] reads -1.02; that for `O=c1[nH]c(=O)n([C@H]2C[C@H](O)[C@@H](CO)O2)cc1C(F)(F)F` [Trifluorothymidine], 4.38; that for `CC(C)c1nc(N(C)S(C)(=O)=O)nc(-c2ccc(F)cc2)c1/C=C/[C@@H](O)C[C@@H](O)CC(=O)O` [Rosuvastatin calcium], -2.24.
Take `CCCN(CCC)S(=O)(=O)c1ccc(C(=O)O)cc1` [Probenecid]: the excitability came to 5.41.
Consider `CN1CC(=O)N2[C@H](c3ccc4c(c3)OCO4)c3[nH]c4ccccc4c3C[C@@H]2C1=O` [Tadalafil], for which the excitability was 5.81.
On to `CC(C)(C(=O)c1cccnc1)c1cccnc1` [Metyrapone], for which the excitability worked out at 15.8.
For the molecule `Nc1ncn([C@@H]2O[C@H](CO)[C@@H](O)[C@H]2O)c(=O)n1` [5-Azacytidine], the excitability is -2.47.
Regarding `Nc1nc(F)nc2c1ncn2[C@@H]1O[C@H](CO)[C@@H](O)[C@@H]1O` [Fludarabine], the excitability is 1.97.
Turning to `CN1CCC[C@@H]1CCO[C@](C)(c1ccccc1)c1ccc(Cl)cc1` [Clemastine fumarate], the excitability turned out to be 12.9.
Consider `Nc1cc(N2CCCCC2)nc(N)[n+]1[O-]` [Minoxidil], for which the excitability worked out at 0.502.
As to `COc1c(C)c2c(c(O)c1C/C=C(\C)CCC(=O)OCCN1CCOCC1)C(=O)OC2` [Mycophenolate mofetil], the excitability came to 4.14.
